{"source": "the supplement of paper PMC8728848", "binders": {"B1": {"name": "Langerin (Homo sapiens), Q9UJ71 (protein)", "chain": "STLNAQIPELKSDLEKASALNTKIRALQGSLENMSKLLKRQNDILQVVSQGWKYFKGNFYYFSLIPKTWYSAEQFCVSRNSHLTSVTSESEQEFLYKTAGGLIYWIGLTKAGMEGDWSWVDDTPFNKVQSARFWIPGEPNDAGNNEHCGNIKAPSLQAWNDAPCDITFLFICKRPYVPSEP"}}, "assay_in_all_cases": "glycan array binding signal (z-score within array); higher = stronger binding", "settings_in_all_cases": "glycan notation: IUPAC condensed, linker removed; mutation: N288D, K313I", "key": {"[1]": {"molecular_target": "GlcNAc(b1-2)Man(a1-3)[GlcNAc(b1-4)][GlcNAc(b1-2)Man(a1-6)]Man(b1-4)GlcNAc(b1-4)[Fuc(a1-6)]GlcNAc", "how_it_was_run": "(§1)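 Glycan array data came from 3228 arrays in the Consortium for Functional Glycomics database, and only arrays with an available protein sequence were kept. Glycan names were put into IUPAC-condensed notation, and columns mapping to the same glycan were averaged. The binding signal is a within-array Z-score, averaged across arrays of one protein sequence run at different concentrations or buffers and across linkers. A negative Z-score can be read as non-binding.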"}, "[2]": {"molecular_target": "GlcNAc(b1-2)[GlcNAc(b1-4)]Man(a1-3)[GlcNAc(b1-2)Man(a1-6)]Man(b1-4)GlcNAc(b1-4)GlcNAc", "how_it_was_run": "as §1"}, "[3]": {"molecular_target": "GlcNAc(b1-2)[GlcNAc(b1-4)]Man(a1-3)[GlcNAc(b1-4)][GlcNAc(b1-2)[GlcNAc(b1-6)]Man(a1-6)]Man(b1-4)GlcNAc(b1-4)[Fuc(a1-6)]GlcNAc", "how_it_was_run": "as §1"}, "[4]": {"molecular_target": "GlcNAc(b1-2)[GlcNAc(b1-6)]Man(a1-6)[GlcNAc(b1-2)Man(a1-3)]Man(b1-4)GlcNAc(b1-4)GlcNAc", "how_it_was_run": "as §1"}, "[5]": {"molecular_target": "GlcNAc(b1-2)[GlcNAc(b1-6)]Man(a1-6)[GlcNAc(b1-4)][GlcNAc(b1-2)Man(a1-3)]Man(b1-4)GlcNAc(b1-4)GlcNAc", "how_it_was_run": "as §1"}, "[6]": {"molecular_target": "GlcNAc(b1-3)Gal(b1-4)GlcNAc", "how_it_was_run": "as §1"}, "[7]": {"molecular_target": "GlcNAc(b1-3)Gal(b1-4)GlcNAc(b1-2)[GlcNAc(b1-3)Gal(b1-4)GlcNAc(b1-6)]Man(a1-6)[GlcNAc(b1-3)Gal(b1-4)GlcNAc(b1-2)Man(a1-3)]Man(b1-4)GlcNAc(b1-4)GlcNAc", "how_it_was_run": "as §1"}, "[8]": {"molecular_target": "GlcNAc(b1-3)Gal(b1-4)GlcNAc(b1-3)Gal(b1-4)GlcNAc(b1-2)[GlcNAc(b1-3)Gal(b1-4)GlcNAc(b1-3)Gal(b1-4)GlcNAc(b1-6)]Man(a1-6)[GlcNAc(b1-3)Gal(b1-4)GlcNAc(b1-3)Gal(b1-4)GlcNAc(b1-2)Man(a1-3)]Man(b1-4)GlcNAc(b1-4)[Fuc(a1-6)]GlcNAc", "how_it_was_run": "as §1"}, "[9]": {"molecular_target": "GlcNAc(b1-3)Gal(b1-4)GlcNAc(b1-3)Gal(b1-4)GlcNAc(b1-3)Gal(b1-4)GlcNAc(b1-2)[GlcNAc(b1-3)Gal(b1-4)GlcNAc(b1-3)Gal(b1-4)GlcNAc(b1-3)Gal(b1-4)GlcNAc(b1-6)]Man(a1-6)[GlcNAc(b1-3)Gal(b1-4)GlcNAc(b1-3)Gal(b1-4)GlcNAc(b1-3)Gal(b1-4)GlcNAc(b1-2)Man(a1-3)]Man(b1-4)GlcNAc(b1-4)[Fuc(a1-6)]GlcNAc", "how_it_was_run": "as §1"}, "[10]": {"molecular_target": "GlcNAc(b1-3)Gal(b1-4)GlcNAc(b1-3)Gal(b1-4)GlcNAc(b1-3)Gal(b1-4)GlcNAc(b1-3)Gal(b1-4)GlcNAc(b1-2)Man(a1-3)[GlcNAc(b1-3)Gal(b1-4)GlcNAc(b1-3)Gal(b1-4)GlcNAc(b1-3)Gal(b1-4)GlcNAc(b1-3)Gal(b1-4)GlcNAc(b1-2)Man(a1-6)]Man(b1-4)GlcNAc(b1-4)[Fuc(a1-6)]GlcNAc", "how_it_was_run": "as §1"}, "[11]": {"molecular_target": "GlcNAc(b1-3)Gal(b1-4)GlcNAc(b1-6)[GlcNAc(b1-3)]Gal(b1-4)GlcNAc", "how_it_was_run": "as §1"}, "[12]": {"molecular_target": "GlcNAc(b1-3)GalNAc", "how_it_was_run": "as §1"}, "[13]": {"molecular_target": "GlcNAc(b1-3)[GlcNAc(b1-6)]Gal(b1-4)GlcNAc", "how_it_was_run": "as §1"}, "[14]": {"molecular_target": "Kdn(a2-3)Gal(b1-3)GlcNAc", "how_it_was_run": "as §1"}, "[15]": {"molecular_target": "Neu5Ac(a2-3)Gal(b1-3)GlcNAc(b1-6)GalNAc", "how_it_was_run": "as §1"}, "[16]": {"molecular_target": "Neu5Ac(a2-3)Gal(b1-3)[Fuc(a1-4)]GlcNAc(b1-3)Gal(b1-3)[Fuc(a1-4)]GlcNAc", "how_it_was_run": "as §1"}, "[17]": {"molecular_target": "Neu5Ac(a2-3)Gal(b1-3)[Neu5Ac(a2-6)]GlcNAc(b1-3)[Fuc(a1-3)[Gal(b1-4)]GlcNAc(b1-6)]Gal(b1-4)Glc", "how_it_was_run": "as §1"}, "[18]": {"molecular_target": "Neu5Ac(a2-3)Gal(b1-4)GlcNAc(b1-6)GalNAc", "how_it_was_run": "as §1"}, "[19]": {"molecular_target": "Neu5Ac(a2-3)Gal(b1-4)GlcNAc6S", "how_it_was_run": "as §1"}, "[20]": {"molecular_target": "Neu5Ac(a2-3)Gal(b1-4)[Fuc(a1-3)]GlcNAc(b1-2)Man", "how_it_was_run": "as §1"}, "[21]": {"molecular_target": "Neu5Ac(a2-3)Gal(b1-4)[Fuc(a1-3)]GlcNAc(b1-3)Gal", "how_it_was_run": "as §1"}, "[22]": {"molecular_target": "Neu5Ac(a2-3)Gal(b1-4)[Fuc(a1-3)]GlcNAc(b1-3)GalNAc", "how_it_was_run": "as §1"}, "[23]": {"molecular_target": "Neu5Ac(a2-6)Gal(b1-4)GlcNAc(b1-2)Man(a1-6)[GlcNAc(b1-2)Man(a1-3)]Man(b1-4)GlcNAc(b1-4)GlcNAc", "how_it_was_run": "as §1"}, "[24]": {"molecular_target": "Neu5Ac(a2-6)Gal(b1-4)GlcNAc(b1-2)Man(a1-6)[Man(a1-3)]Man(b1-4)GlcNAc(b1-4)GlcNAc", "how_it_was_run": "as §1"}, "[25]": {"molecular_target": "Neu5Ac(a2-6)Gal(b1-4)GlcNAc(b1-3)Gal(b1-4)GlcNAc(b1-6)[Gal(b1-3)]GalNAc", "how_it_was_run": "as §1"}, "[26]": {"molecular_target": "Neu5Ac(a2-6)Gal(b1-4)GlcNAc(b1-6)GalNAc", "how_it_was_run": "as §1"}, "[27]": {"molecular_target": "Neu5Ac(a2-8)Neu5Ac(a2-8)Neu5Ac(a2-8)Neu5Ac(a2-3)[GalNAc(b1-4)]Gal(b1-4)Glc", "how_it_was_run": "as §1"}, "[28]": {"molecular_target": "Neu5Ac(b2-6)GalNAc", "how_it_was_run": "as §1"}, "[29]": {"molecular_target": "Neu5Ac9Ac(a2-3)Gal(b1-4)GlcNAc", "how_it_was_run": "as §1"}}, "note": "Many of the other results were omitted from the sample, so the strongest signals are more common in it than they were."}
{"binder": "B1", "values": [{"measurement": "glycan array binding signal (z-score)", "setting": "[1]", "result": 1.18}, {"measurement": "glycan array binding signal (z-score)", "setting": "[2]", "result": 0.028}, {"measurement": "glycan array binding signal (z-score)", "setting": "[3]", "result": 1.91}, {"measurement": "glycan array binding signal (z-score)", "setting": "[4]", "result": -0.239}, {"measurement": "glycan array binding signal (z-score)", "setting": "[5]", "result": 0.046}, {"measurement": "glycan array binding signal (z-score)", "setting": "[6]", "result": 1.72}, {"measurement": "glycan array binding signal (z-score)", "setting": "[7]", "result": 2.14}, {"measurement": "glycan array binding signal (z-score)", "setting": "[8]", "result": 16.7}, {"measurement": "glycan array binding signal (z-score)", "setting": "[9]", "result": 0.284}, {"measurement": "glycan array binding signal (z-score)", "setting": "[10]", "result": 2.34}, {"measurement": "glycan array binding signal (z-score)", "setting": "[11]", "result": 5.4}, {"measurement": "glycan array binding signal (z-score)", "setting": "[12]", "result": -0.205}, {"measurement": "glycan array binding signal (z-score)", "setting": "[13]", "result": 4.87}, {"measurement": "glycan array binding signal (z-score)", "setting": "[14]", "result": -0.115}, {"measurement": "glycan array binding signal (z-score)", "setting": "[15]", "result": -0.092}, {"measurement": "glycan array binding signal (z-score)", "setting": "[16]", "result": -0.088}, {"measurement": "glycan array binding signal (z-score)", "setting": "[17]", "result": -0.298}, {"measurement": "glycan array binding signal (z-score)", "setting": "[18]", "result": -0.165}, {"measurement": "glycan array binding signal (z-score)", "setting": "[19]", "result": -0.294}, {"measurement": "glycan array binding signal (z-score)", "setting": "[20]", "result": -0.159}, {"measurement": "glycan array binding signal (z-score)", "setting": "[21]", "result": -0.338}, {"measurement": "glycan array binding signal (z-score)", "setting": "[22]", "result": 0.034}, {"measurement": "glycan array binding signal (z-score)", "setting": "[23]", "result": -0.278}, {"measurement": "glycan array binding signal (z-score)", "setting": "[24]", "result": -0.187}, {"measurement": "glycan array binding signal (z-score)", "setting": "[25]", "result": -0.179}, {"measurement": "glycan array binding signal (z-score)", "setting": "[26]", "result": 0.078}, {"measurement": "glycan array binding signal (z-score)", "setting": "[27]", "result": -0.254}, {"measurement": "glycan array binding signal (z-score)", "setting": "[28]", "result": -0.196}, {"measurement": "glycan array binding signal (z-score)", "setting": "[29]", "result": -0.434}]}
